Experimental findings from PubChem BioAssay are described below.

A number with no mark means an inactive call. Activity calls are given as the source filed them.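 The calls were made as follows: active = at least 20% inhibition of 6-phosphogluconate dehydrogenase activity; inactive = the rest.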 Peptide text beside a SMILES is read from it.

The target in the assay is 6-phosphogluconate dehydrogenase, decarboxylating (Homo sapiens) (UniProt P52209). Put plainly: 6PGD enzyme inhibitors, primary screen, biochemical, human, recombinant enzyme, NADPH absorbance (AID 1159550). As to conditions: recombinant 6PGD, NADPH absorbance 341 nm; at 10 µM; active compounds read high.
Sequence of 6-phosphogluconate dehydrogenase, decarboxylating (Homo sapiens) (P52209 whole entry, looked up): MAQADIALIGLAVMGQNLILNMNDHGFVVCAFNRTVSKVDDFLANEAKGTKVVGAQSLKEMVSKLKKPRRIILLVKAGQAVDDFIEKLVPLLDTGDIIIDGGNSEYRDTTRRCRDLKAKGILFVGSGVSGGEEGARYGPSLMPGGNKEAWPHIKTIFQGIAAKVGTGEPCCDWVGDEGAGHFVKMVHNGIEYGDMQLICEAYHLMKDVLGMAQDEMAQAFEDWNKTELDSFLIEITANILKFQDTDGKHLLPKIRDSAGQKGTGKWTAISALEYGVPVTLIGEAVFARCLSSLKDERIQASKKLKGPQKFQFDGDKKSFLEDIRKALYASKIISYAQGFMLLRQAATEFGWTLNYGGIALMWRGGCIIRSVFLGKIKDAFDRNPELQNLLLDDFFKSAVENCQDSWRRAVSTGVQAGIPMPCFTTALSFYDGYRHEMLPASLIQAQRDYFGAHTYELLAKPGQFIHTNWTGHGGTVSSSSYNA
On to `CCCC(C(=O)OCCN(CC)CC)(c1ccccc1)c1ccccc1`, for which the inhibition (in general, the drop in the measured response relative to a control, in per cent) was 3.92%.

Consider `O=C(Nc1ccc([N+](=O)[O-])cc1Cl)c1cc(Cl)ccc1O`, for which the inhibition was 9.61%. `C=CC(N)CCC(=O)O` (stereo not drawn): the inhibition was -0.693%. Regarding `CC1(C)O[C@@H]2C[C@H]3[C@@H]4CCC5=CC(=O)CC[C@]5(C)[C@@]4(F)[C@@H](O)C[C@]3(C)[C@]2(C(=O)CCl)O1`, the inhibition was 12.4%. For `CNC1(C)C2CCC(C2)C1(C)C` (stereo not drawn), the inhibition is -9.67%. For the compound `NCCS`, the inhibition was -14%. With `OC[C@H]1O[C@@H](O[C@@H]2[C@@H](CO)O[C@](O)(CO)[C@H]2O)[C@H](O)[C@@H](O)[C@H]1O`, the inhibition was 0.0837%. For the compound `Nc1c2c(nc3ccccc13)CCCC2O` (stereo not drawn), the inhibition is 7.08%.

Consider `CSc1ccc2c(c1)C(N1CCN(C)CC1)Cc1ccccc1S2` (stereo not drawn), for which the inhibition was -11.1%. With `Cc1ccc(C(=O)Nc2ccc(S(=O)(=O)O)c3cc(S(=O)(=O)O)cc(S(=O)(=O)O)c23)cc1NC(=O)c1cccc(NC(=O)Nc2cccc(C(=O)Nc3cc(C(=O)Nc4ccc(S(=O)(=O)O)c5cc(S(=O)(=O)O)cc(S(=O)(=O)O)c45)ccc3C)c2)c1`, the inhibition is 27.5% (active). As for `C[N+]1(CCCCC[N+]2(C)CCCC2)CCCC1`, the inhibition is 10.2%. As to `CCCCCN(CCCCC)C(=O)C(CCC(=O)O)NC(=O)c1ccc(Cl)c(Cl)c1` (stereo not drawn), the inhibition is 2.64%. The figure for `NC(=O)NO` is -7.1%; for `CCOC(=O)C(C)(C)Oc1ccc(Cl)cc1` it is -1.28%; for `CC(=O)OC(C)C[N+](C)(C)C` (stereo not drawn) it is 19.2%. For `NNc1nncc2ccccc12`, the inhibition was 15.4%.

With `CCOC(=O)NNc1nncc2ccccc12`, the inhibition was -20.7%. For `COC(=O)[C@H](Cc1ccccc1)NC(=O)[C@@H](N)CC(=O)O` (H-Asp-Phe-OMe), the inhibition was 10.8%. For the compound `COc1ccnc(CS(=O)c2nc3ccc(OC(F)F)cc3[nH]2)c1OC` (stereo not drawn), the inhibition was 11.1%.

For `COC(=O)[C@@H]1[C@H]2C[C@H]3c4[nH]c5ccccc5c4CCN3C[C@@H]2CC[C@@H]1O`, the inhibition was 2.13%. Turning to `CC(=O)Oc1ccccc1C(=O)O`, the inhibition was 15.9%. The figure for `Cn1cnc2c1c(=O)[nH]c(=O)n2C` is -1.33%; for `O=C(COc1ccc(Cl)cc1)N1CCN(Cc2ccc3c(c2)OCO3)CC1` it is 11.5%; for `C[n+]1cc2c3c(ccc2c2ccc4cc5c(cc4c21)OCO5)OCO3` it is 11.1%. As for `CN(C)[C@@H]1C(=O)C(C(N)=O)=C(O)[C@@]2(O)C(=O)C3=C(O)c4c(O)ccc(Cl)c4[C@@H](O)[C@H]3C[C@@H]12`, the inhibition is 0.718%.

As to `Cc1cc(N)c2ccccc2[n+]1CCCCCCCCCC[n+]1c(C)cc(N)c2ccccc21`, the inhibition was 4.29%. Take `C=Cc1c(C)c2cc3[nH]c(cc4nc(cc5nc(cc1[nH]2)C(C)=C5CCC(=O)O)C(CCC(=O)O)=C4C)c(C)c3C=C`: the inhibition is 16.8%. The value for `CCN(CC)C(C)CN1c2ccccc2Sc2ccccc21` (stereo not drawn) was -5.57%; that for `NCCCCCC(=O)O` was 11.8%; that for `CCN(CC)CCNC(=O)c1ccc(NC(C)=O)cc1` was 3.51%. For the compound `CCOC(=O)c1ccc(N)cc1`, the inhibition was -17.7%. Turning to `CNC[C@H](O)c1cccc(O)c1`, the inhibition is 10.8%.

For the compound `O=c1c(O)c(-c2ccc(O)c(O)c2)oc2cc(O)cc(O)c12`, the inhibition was 26.1% (active). Consider `O=C(OCC(O)CO)c1ccccc1Nc1ccnc2cc(Cl)ccc12` (stereo not drawn), for which the inhibition is 11.2%.

For `CC(=O)O[C@]1(C(C)=O)CC[C@H]2[C@@H]3C=C(Cl)C4=CC(=O)[C@@H]5C[C@@H]5[C@]4(C)[C@H]3CC[C@@]21C`, the inhibition is -7.53%. With `C[C@H]1O[C@@H](n2cc(F)c(=O)[nH]c2=O)[C@H](O)[C@@H]1O`, the inhibition was -6.33%. Turning to `CC1(C)NC(=O)N(c2ccc([N+](=O)[O-])c(C(F)(F)F)c2)C1=O`, the inhibition is 9.97%.

As for `C[N+](C)(C)CCCCCC[N+](C)(C)C`, the inhibition was 12.6%.
